# About 79,000 compounds went through this panel and 15% of them were active in at least one assay; those are over-represented in the sample as a whole. A number with no mark means an inactive call. Activity calls are given as the source filed them. No stated cut-off is given here; in the data, active means growth inhibition above about 70%; inactive means the rest.
# What was measured:
# [1] = NCI Yeast Anticancer Drug Screen. Data for the rad52 strain (AID 147);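 further: 0% = growth of vehicle-treated control cultures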; details: S. cerevisiae rad52 mutant growth inhibition, active compounds read high
# In short: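 Vehicle-treated cultures served as the reference for growth inhibition of compound-exposed yeast bearing a DNA repair mutation.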
# [2] = NCI Yeast Anticancer Drug Screen. Data for the wt1 strain (AID 149);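 further: 0% = growth of vehicle-treated wt1 cultures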; details: S. cerevisiae wt1 strain (SPY 50644) growth inhibition, active compounds read high
# In short: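 Using yeast strain wt1, compound-induced growth inhibition was determined against vehicle-treated cultures.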
# [3] = NCI Yeast Anticancer Drug Screen. Data for the rad50EPP+ strain (AID 151);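 further: 0% = growth of vehicle-treated control cultures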; details: S. cerevisiae rad50 mutant strain, active compounds read high
# In short: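 In this screen, rad50EPP+ yeast were exposed to compounds. Growth inhibition was scored against vehicle-treated controls.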
# [4] = NCI Yeast Anticancer Drug Screen. Data for the mgt1 strain (AID 153); details: S. cerevisiae mgt1 mutant growth inhibition, active compounds read high
# In short: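 mgt1 strain exposed; growth vs vehicle control recorded as inhibition.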
# [5] = NCI Yeast Anticancer Drug Screen. Data for the rad50 strain (AID 155);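 further: 0% = growth of vehicle-only cultures of the same strain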; details: S. cerevisiae rad50 strain growth inhibition, active compounds read high
# In short: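 Relative growth inhibition (compound vs vehicle) was measured in yeast with a defined repair-gene alteration.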
# [6] = NCI Yeast Anticancer Drug Screen. Data for the mec2-1 strain (AID 157); details: S. cerevisiae mec2-1 strain, active compounds read high
# In short: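 Vehicle-treated cultures served as reference for growth inhibition of compound-exposed mec2-1 yeast.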
# [7] = NCI Yeast Anticancer Drug Screen. Data for the rad14 strain (AID 159);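 further: 0% = growth of vehicle-treated control cultures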; details: S. cerevisiae rad14 strain growth inhibition, active compounds read high
# In short: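 Screen for anticancer potential: a yeast strain altered in DNA damage repair is grown with compound, and reduced growth is quantified against vehicle controls.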
# [8] = NCI Yeast Anticancer Drug Screen. Data for the sgs1 mgt1 strain (AID 161);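 further: 0% = growth of cultures given vehicle only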; details: S. cerevisiae sgs1 mgt1 strain, active compounds read high
# In short: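 Genetically altered yeast, compound exposure, growth inhibition relative to vehicle.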
# [9] = NCI Yeast Anticancer Drug Screen. Data for the CLN2oe strain (AID 163);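 further: 0% = growth of vehicle-only control cultures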; details: S. cerevisiae CLN2oe strain, active compounds read high
# In short: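 Inhibition relative to vehicle-treated yeast is reported. Cells: strain with genetic alteration in cell-cycle control, grown with compound.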
# [10] = NCI Yeast Anticancer Drug Screen. Data for the cln2 rad14 strain (AID 165);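 further: 0% = growth equal to vehicle treated cultures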; details: S. cerevisiae cln2 rad14 strain, active compounds read high
# In short: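 Each compound was tested on cln2 rad14 yeast. Inhibition of growth was calculated against vehicle-exposed controls.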
# [11] = NCI Yeast Anticancer Drug Screen. Data for the bub3 strain (AID 167); details: S. cerevisiae bub3 mutant strain, active compounds read high
# In short: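 Screening used yeast with an engineered genetic alteration affecting cell cycle control. Compound-exposed cultures were compared with vehicle cultures, and reduced growth was taken as inhibition.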
# [12] = NCI Yeast Anticancer Drug Screen. Data for the wt2 strain (AID 169);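 further: 0% = growth of vehicle-treated yeast cultures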; details: S. cerevisiae wt2 strain growth inhibition, active compounds read high
# In short: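 Inhibition of yeast growth was determined after compound treatment, normalised to controls receiving only vehicle.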
# [13] = NCI Yeast Anticancer Drug Screen. Data for the mlh1 strain (AID 171);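 further: 0% = growth of vehicle-treated control cultures of the same strain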; details: S. cerevisiae mlh1 strain growth inhibition, active compounds read high
# In short: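 Vehicle-normalised growth inhibition of a repair- or checkpoint-altered yeast strain following compound treatment.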
# [14] = NCI Yeast Anticancer Drug Screen. Data for the sgs1 strain (AID 173);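 further: 0% = growth of vehicle-only control cultures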; details: S. cerevisiae sgs1 mutant, active compounds read high
# In short: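 Screen format: yeast with repair or checkpoint alterations, compound exposure, growth read relative to vehicle.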
# [15] = NCI Yeast Anticancer Drug Screen. Data for the mlh1 rad18 strain (AID 175); details: S. cerevisiae mlh1 rad18 strain growth inhibition, active compounds read high
# In short: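 Vehicle-treated cultures served as the reference for growth inhibition in a yeast strain carrying DNA damage repair alterations exposed to each compound.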
# [16] = NCI Yeast Anticancer Drug Screen. Data for the rad18 strain (AID 177); details: S. cerevisiae rad18 mutant growth inhibition, active compounds read high
# In short: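 Test articles were incubated with altered yeast defective in DNA damage repair. Results are given as inhibition of growth versus vehicle.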
# [17] = at 5.0 µM (retest, dose inferred, filed as 0.5)
# [18] = at 50.0 µM (retest, dose inferred, filed as 5.0)
structure (smiles),measurement,setting,value
Nc1nc(N)c2nc(CNc3ccc(C(=O)NC(CCC(=O)O)C(=O)O)cc3F)cnc2n1 (stereo not drawn),growth inhibition,[1]; at 1.2 µM,28%
same,growth inhibition,[1]; at 3.7 µM,42%
same,growth inhibition,[1]; at 11.0 µM,62%
same,growth inhibition,[1]; at 33.0 µM,82% (active)
same,growth inhibition,[1]; at 100.0 µM,89% (active)
same,growth inhibition,[2]; at 1.2 µM,13%
same,growth inhibition,[2]; at 3.7 µM,12%
same,growth inhibition,[2]; at 11.0 µM,17%
same,growth inhibition,[2]; at 33.0 µM,50%
same,growth inhibition,[2]; at 100.0 µM,78% (active)
same,growth inhibition,[3]; at 1.2 µM,23%
same,growth inhibition,[3]; at 3.7 µM,13%
same,growth inhibition,[3]; at 11.0 µM,13%
same,growth inhibition,[3]; at 33.0 µM,15%
same,growth inhibition,[3]; at 100.0 µM,39%
same,growth inhibition,[4]; at 1.2 µM,19%
same,growth inhibition,[4]; at 3.7 µM,16%
same,growth inhibition,[4]; at 11.0 µM,15%
same,growth inhibition,[4]; at 33.0 µM,36%
same,growth inhibition,[4]; at 100.0 µM,63%
same,growth inhibition,[5]; at 1.2 µM,7%
same,growth inhibition,[5]; at 3.7 µM,18%
same,growth inhibition,[5]; [17],13%
same,growth inhibition,[5]; at 11.0 µM,30%
same,growth inhibition,[5]; at 33.0 µM,55%
same,growth inhibition,[5]; [18],86% (active)
same,growth inhibition,[5]; at 50.0 µM,43%
same,growth inhibition,[5]; at 100.0 µM,74% (active)
same,growth inhibition,[6]; at 1.2 µM,19%
same,growth inhibition,[6]; at 3.7 µM,26%
same,growth inhibition,[6]; [17],26%
same,growth inhibition,[6]; at 11.0 µM,81% (active)
same,growth inhibition,[6]; at 33.0 µM,93% (active)
same,growth inhibition,[6]; [18],97% (active)
same,growth inhibition,[6]; at 50.0 µM,86.7% (active)
same,growth inhibition,[6]; at 100.0 µM,94% (active)
same,growth inhibition,[7]; at 1.2 µM,0%
same,growth inhibition,[7]; at 3.7 µM,-19%
same,growth inhibition,[7]; at 11.0 µM,0%
same,growth inhibition,[7]; at 33.0 µM,54%
same,growth inhibition,[7]; at 100.0 µM,82% (active)
same,growth inhibition,[8]; [17],-4%
same,growth inhibition,[8]; [18],56%
same,growth inhibition,[8]; at 50.0 µM,39.5%
same,growth inhibition,[9]; at 1.2 µM,-8%
same,growth inhibition,[9]; at 3.7 µM,13%
same,growth inhibition,[9]; at 11.0 µM,18%
same,growth inhibition,[9]; at 33.0 µM,17%
same,growth inhibition,[9]; at 100.0 µM,46%
same,growth inhibition,[10]; [17],14%
same,growth inhibition,[10]; [18],-2%
same,growth inhibition,[10]; at 50.0 µM,-5.05%
same,growth inhibition,[11]; at 1.2 µM,6%
same,growth inhibition,[11]; at 3.7 µM,6%
same,growth inhibition,[11]; [17],2%
same,growth inhibition,[11]; at 11.0 µM,6%
same,growth inhibition,[11]; at 33.0 µM,35%
same,growth inhibition,[11]; [18],82% (active)
same,growth inhibition,[11]; at 50.0 µM,29.2%
same,growth inhibition,[11]; at 100.0 µM,73% (active)
same,growth inhibition,[12]; at 1.2 µM,-19%
same,growth inhibition,[12]; at 3.7 µM,-11%
same,growth inhibition,[12]; at 11.0 µM,-21%
same,growth inhibition,[12]; at 33.0 µM,2%
same,growth inhibition,[12]; at 100.0 µM,48%
same,growth inhibition,[13]; at 1.2 µM,16%
same,growth inhibition,[13]; at 3.7 µM,10%
same,growth inhibition,[13]; at 11.0 µM,8%
same,growth inhibition,[13]; at 33.0 µM,29%
same,growth inhibition,[13]; at 100.0 µM,46%
same,growth inhibition,[14]; at 1.2 µM,24%
same,growth inhibition,[14]; at 3.7 µM,14%
same,growth inhibition,[14]; at 11.0 µM,15%
same,growth inhibition,[14]; at 33.0 µM,41%
same,growth inhibition,[14]; at 100.0 µM,67%
same,growth inhibition,[15]; [17],18%
same,growth inhibition,[15]; [18],67%
same,growth inhibition,[15]; at 50.0 µM,-2.7%
same,growth inhibition,[16]; at 1.2 µM,20%
same,growth inhibition,[16]; at 3.7 µM,19%
same,growth inhibition,[16]; at 11.0 µM,35%
same,growth inhibition,[16]; at 33.0 µM,72% (active)
same,growth inhibition,[16]; at 100.0 µM,80% (active)
CCCCNC1CCC2(SCCS2)c2[nH]c3ccccc3c21 (stereo not drawn),growth inhibition,[1]; at 1.2 µM,2%
same,growth inhibition,[1]; at 3.7 µM,5%
same,growth inhibition,[1]; at 11.0 µM,3%
same,growth inhibition,[1]; at 33.0 µM,4%
same,growth inhibition,[1]; at 100.0 µM,5%
same,growth inhibition,[2]; at 1.2 µM,1%
same,growth inhibition,[2]; at 3.7 µM,1%
same,growth inhibition,[2]; at 11.0 µM,0%
same,growth inhibition,[2]; at 33.0 µM,1%
same,growth inhibition,[2]; at 100.0 µM,6%
same,growth inhibition,[3]; at 1.2 µM,-2%
same,growth inhibition,[3]; at 3.7 µM,-1%
same,growth inhibition,[3]; at 11.0 µM,-2%
same,growth inhibition,[3]; at 33.0 µM,-4%
same,growth inhibition,[3]; at 100.0 µM,7%
same,growth inhibition,[4]; at 1.2 µM,2%
same,growth inhibition,[4]; at 3.7 µM,-2%
same,growth inhibition,[4]; at 11.0 µM,7%
same,growth inhibition,[4]; at 33.0 µM,-5%
same,growth inhibition,[4]; at 100.0 µM,7%
same,growth inhibition,[5]; at 1.2 µM,2%
same,growth inhibition,[5]; at 3.7 µM,3%
same,growth inhibition,[5]; [17],9%
same,growth inhibition,[5]; at 11.0 µM,-7%
same,growth inhibition,[5]; at 33.0 µM,3%
same,growth inhibition,[5]; [18],49%
same,growth inhibition,[5]; at 50.0 µM,87.3% (active)
same,growth inhibition,[5]; at 100.0 µM,6%
same,growth inhibition,[6]; at 1.2 µM,10%
same,growth inhibition,[6]; at 3.7 µM,-1%

# Source: PubChem BioAssay (NCI)
